We go through 40 compounds from PubChem BioAssay (Tox21).

SMILES strings stand for the structures. Records with an inconclusive call do not appear. Entries that show only a call come without a potency. Active and inactive are the calls of the source. Calls follow the shape of the full dose curve.

A short description of the experiment: p53 small molecule agonists, cell-based qHTS assay: qHTS cell viability counter screen (AID 1963581). Also: nearly all actives have a fitted effect of over 45% in size. As to conditions: p53RE-bla HCT-116 viability, ATP luminescence, 16 h; series mostly up to 66 µM. From the text: National Center for Advancing Translational Sciences [NCATS]
Division of Preclinical Innovation [DPI]
U.S. Environmental Protection Agency [EPA]
National Institutes of Environmental Health Sciences [NIEHS]
National Toxicology Program [NTP]
U.S. Food and Drug Administration [FDA]
p53, a tumor suppressor protein, is activated following cellular insult, including DNA damage and other cellular stresses. The activation of p53 regulates cell fate by inducing DNA repair, cell cycle arrest, apoptosis, or cellular senescence. The activation of p53, therefore, is a good indicator of DNA damage and other cellular stresses. The CellSensor p53RE-bla HCT-116 cell line (Invitrogen) contains a stably integrated beta-lactamase reporter gene under control of the p53 response elements. The activation of the reporter gene under culture conditions can be detected by fluorescence intensity. This cell line was used to screen the Tox21 compound library in a 1536-well plate format and to identify agonists that activate the p53 signaling pathway. The cytotoxicity of the Tox21 compound library against the p53 RE-bla HCT-116 cell line was tested in parallel by measuring the intra cellular ATP content in the same wells.
Tox21 Assay Protocol Summary:
The p53RE-bla cells were dispensed at 4,000 cells/5 ul/well in 1536-well black wall/clear bottom plates using a Multidrop dispenser. After the assay plates were incubated at a 37 C/5% CO2 incubator for 5 hours, 23 nL of compounds dissolved in DMSO, positive controls or DMSO only was transferred to the assay plate by a pin tool. The plates were incubated at 37 C for 16 hours. After 1 uL of LiveBLAzerTM B/G FRET substrate was added using a Flying Reagent Dispenser, the plates were incubated at room temperature for 2 hours, and fluorescence intensity was measured by an Envision plate reader. For cell viability readout that measures cytotoxicity, 4 ul/well of CellTiter-Glo reagent was added into the assay plates using a Flying Reagent Dispenser. After 30 min incubation at room temperature, the luminescence intensity in the plates was measured using a ViewLux plate reader.
For `Nc1cc(Cl)ccc1O`, the Potency result was “inactive”.

Consider `Cc1cccc(OP(=O)(Oc2cccc(C)c2)Oc2cccc(C)c2)c1`, for which the Potency result was “inactive”. On to `Cc1ccc(N(SC(F)(Cl)Cl)S(=O)(=O)N(C)C)cc1`, for which the Potency entry was “inactive”. The entry for `C[C@@H]1CC[C@H]2[C@@H](C)C(=O)O[C@@H]3O[C@@]4(C)CC[C@@H]1[C@]32OO4` is “inactive”. The entry for `Cc1nnc2n1-c1sc(CCC(=O)N3CCOCC3)cc1C(c1ccccc1Cl)=NC2` is “inactive”. As for `CCOP(=S)(S)OCC`, the Potency entry was “inactive”. The entry for `C=CCC1=C(C)[C@@H](OC(=O)[C@@H]2[C@@H](C=C(C)C)C2(C)C)CC1=O` is “inactive”; for `CCCCN(CCCC)C(=S)S` it is “inactive”. For `CC(C)(C)C(O)C(Oc1ccc(-c2ccccc2)cc1)n1cncn1` (stereo not given) the value was “inactive”.

As for `CC(C)(C)N(NC(=O)c1ccc(Cl)cc1)C(=O)c1ccccc1`, the Potency result was “inactive”. For `CN(C)C(=O)Nc1cccc(OC(=O)NC(C)(C)C)c1`, the Potency entry was “inactive”. With `S=C=NCCc1ccccc1`, the Potency entry was “inactive”. For `c1ccc2c(c1)cc1ccc3cccc4ccc2c1c34`, the Potency result was “inactive”.

As for `Oc1ccc2[nH]cc(CCCCN3CC=C(c4ccccc4)CC3)c2c1`, the Potency result is “inactive”. For `Nc1cc2c3c(c1)C(c1ccccc1)=N[C@@H](NC(=O)c1cccnc1)C(=O)N3CC2` the value was “inactive”.

For the compound `CC(C)[C@H](C(=O)O[C@H](C#N)c1cccc(Oc2ccccc2)c1)c1ccc(Cl)cc1`, the Potency result was “inactive”. For `COP(=S)(OC)Oc1nc(Cl)c(Cl)cc1Cl` the value was “inactive”; for `O=C(O)C(Br)(Br)Br`, “inactive”; for `CC(C)(C)C(O)C(Oc1ccc(Cl)cc1)n1cncn1` (stereo not given), “inactive”.

On to `CCC(C)Br` (stereo not given), for which the Potency entry was “inactive”. With `CC1(C)CON(Cc2ccccc2Cl)C1=O`, the Potency result is “inactive”. For `ClCc1ccc(Cl)cc1Cl` the value was “inactive”; for `[Cl][Sb]([Cl])[Cl]`, “inactive”. The entry for `O=C(O)c1c(Cl)ccc2cc(Cl)cnc12` is “inactive”; for `COP(=O)(OC)O/C(=C\Cl)c1cc(Cl)c(Cl)cc1Cl` it is “inactive”; for `COP(N)(=S)OC` it is “inactive”. For `CCOP(=S)(OCC)SCSP(=S)(OCC)OCC` the value was “inactive”. Take `c1cncc([C@@H]2CCCCN2)c1`: the Potency result was “inactive”. The entry for `C#CC1(O)CCCCC1` is “inactive”; for `CCOP(=S)(OCC)SC(CCl)N1C(=O)c2ccccc2C1=O` (stereo not given) it is “inactive”. As for `N#Cc1c(-c2ccc(Cl)cc2)[nH]c(C(F)(F)F)c1Br`, the Potency entry is “inactive”.

In the case of `O=CC=O`, the Potency entry was “inactive”. On to `CC1(C)[C@H](C=C(Cl)Cl)[C@@H]1C(=O)O[C@@H](C#N)c1cccc(Oc2ccccc2)c1`, for which the Potency entry was “inactive”.

For the compound `Oc1ccc2ccc3cccc4ccc1c2c34`, the Potency result was “inactive”. For `ClC1=C(Cl)[C@]2(Cl)[C@H]3[C@H]([C@H]4C=C[C@H]3C4)[C@@]1(Cl)C2(Cl)Cl` the value was “inactive”. The entry for `CCCN(CC1CC1)c1c([N+](=O)[O-])cc(C(F)(F)F)cc1[N+](=O)[O-]` is “inactive”. The entry for `CNC(=O)N(C)c1nc2ccccc2s1` is “inactive”; for `CN(C1CCCCC1)C1CCCCC1` it is “inactive”; for `CC(=O)NC1CCSC1=O` (stereo not given) it is “inactive”. On to `O=c1[nH]c2cc(Cl)ccc2n1C1CCNCC1`, for which the Potency result was “inactive”.
